PubChem BioAssay (NCATS)
Records with an inconclusive call do not appear. The source made the active and inactive calls. Calls follow the shape of the dose curve; as a rule, active = well fitted curve in the direction sought with a large enough effect; inconclusive = small, poorly fitted or top-dose-only effect, or another doubt; inactive = no such curve, though single readings can be large; an effect the other way counts as inactive or inconclusive.

Columns and labels:
NIH3T3 = test: qHTS assay to identify novel small-molecules to repurpose for Merkel cell carcinoma treatment (AID 1296009); conditions: MCC and control cell lines, CellTiter-Glo viability, 72 h; at 44.8 µM (top of the series) unless noted; also: nearly all actives have a fitted effect of over 60% in size
Outline: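 Cells were incubated with compound for 72 hr at 37 degree celsius before CellTiter-Glo addition. Luminescence was normalized with no-cell wells as full cytotoxicity and DMSO as baseline.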

C33A = test: Primary qHTS to identify gynecologic anti-cancer compounds using libraries of approved drugs and bioactive compounds (AID 1345084); conditions: Gynecologic cancer cell panel viability, ATPlite luminescence, 48 h; series mostly up to 57.5 µM; also: nearly all actives have a fitted effect of over 55% in size
Outline: (§1)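 Cytotoxicity screen measuring ATP content by luciferase luminescence. Each compound is applied at five concentrations for 48 h at 37 C with 5% CO2.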

CAOV3 = test: as above; conditions: Gynecologic cancer cell panel viability, ATPlite luminescence, 48 h; series mostly up to 57.5 µM
Outline: as §1

CASKI = test: as above; conditions: Gynecologic cancer cell panel viability, ATPlite luminescence, 48 h; series mostly up to 57.5 µM
Outline: as §1

Es-2 = test: as above; conditions: Gynecologic cancer cell panel viability, ATPlite luminescence, 48 h; series mostly up to 57.5 µM
Outline: as §1

HeLa = test: as above; conditions: Gynecologic cancer cell panel viability, ATPlite luminescence, 48 h; series mostly up to 57.5 µM
Outline: as §1

Hek293T = test: as above; conditions: Gynecologic cancer cell panel viability, ATPlite luminescence, 48 h, control line for the selectivity index; series mostly up to 57.5 µM
Outline: as §1

JEG-3 = test: as above; conditions: Gynecologic cancer cell panel viability, ATPlite luminescence, 48 h; series mostly up to 57.5 µM
Outline: as §1

OV90 = test: as above; conditions: Gynecologic cancer cell panel viability, ATPlite luminescence, 48 h; series mostly up to 57.5 µM
Outline: as §1

PA-1 = test: as above; conditions: Gynecologic cancer cell panel viability, ATPlite luminescence, 48 h; series mostly up to 57.5 µM
Outline: as §1

SKOV3 = test: as above; conditions: Gynecologic cancer cell panel viability, ATPlite luminescence, 48 h; series mostly up to 57.5 µM
Outline: as §1

Tov-21-G = test: as above; conditions: Gynecologic cancer cell panel viability, ATPlite luminescence, 48 h; series mostly up to 57.5 µM
Outline: as §1

Tov112D = test: as above; conditions: Gynecologic cancer cell panel viability, ATPlite luminescence, 48 h; series mostly up to 57.5 µM
Outline: as §1

Measured: Potency

CC1(C)C(=O)C(C)(C)c2cc(C(=O)Nc3ccc(C(=O)O)cc3)ccc21
inactive: all assays above

C=C1CC[C@@H]2[C@](C)(CO[C@@H]3O[C@H](CO)[C@@H](O)[C@H](O)[C@H]3O)CCC[C@@]2(C)[C@@H]1CCC1=CCOC1=O
inactive: NIH3T3 inactive [at 17.4 µM] | C33A | CAOV3 | CASKI | Es-2 | HeLa | Hek293T | JEG-3 | OV90 | PA-1 | SKOV3 | Tov-21-G | Tov112D

C/C=C/C1=CC2=CC(=O)C(C)(O)C(OC(=O)c3c(C)cc(O)cc3O)C2CO1 (configuration not stated)
inactive: all assays above

Cc1onc(-c2ccccc2)c1C(=O)N[C@@H]1C(=O)N2[C@@H]1SC(C)(C)[C@@H]2C(=O)O
inactive: all assays above

CC1(C(=O)O)CCCC2(C)C1CCC13CC(CCC21)C1(CO)OC31 (configuration not stated)
inactive: all assays above

CCOC(=O)c1ccc(N(C)c2csc(-c3ccccc3)n2)cc1
inactive: all assays above

COc1cc2c(cc1O)C1(Cc3ccc4c(c3C1=O)OCO4)N(C)CC2 (configuration not stated)
inactive: all assays above

CC(=O)O[C@@]1(C)C[C@@H](O)[C@]2(O)C=CO[C@@H](O[C@@H]3O[C@H](CO)[C@@H](O)[C@H](O)[C@H]3O)[C@@H]21
inactive: NIH3T3 inactive [at 17.4 µM] | C33A | CAOV3 | CASKI | Es-2 | HeLa | Hek293T | JEG-3 | OV90 | PA-1 | SKOV3 | Tov-21-G | Tov112D

C[C@]1(OC(=O)/C=C/c2ccccc2)C[C@H](O)[C@]2(O)C=CO[C@@H](O[C@@H]3O[C@H](CO)[C@@H](O)[C@H](O)[C@H]3O)C12 (some centres not stated)
inactive: NIH3T3 inactive [at 17.4 µM] | C33A | CAOV3 | CASKI | Es-2 | HeLa | Hek293T | JEG-3 | OV90 | PA-1 | SKOV3 | Tov-21-G | Tov112D

CC(C)C1=CC2=CCC3[C@](C)(CCC[C@@]3(C)C(=O)O)C2CC1O (some centres not stated)
inactive: all assays above

CC(=O)OC[C@]1(O)[C@H]2[C@H](OC(=O)CC(C)C)OC=C(CO[C@@H]3O[C@H](CO)[C@@H](O)[C@H](O)[C@H]3O)[C@H]2C[C@@H]1O
inactive: NIH3T3 inactive [at 17.4 µM] | C33A | CAOV3 | CASKI | Es-2 | HeLa | Hek293T | JEG-3 | OV90 | PA-1 | SKOV3 | Tov-21-G | Tov112D

C/C(=C\CCC(C(=O)O)C1CCC2(C)C3=C(CCC12C)C1(C)CCC(=O)C(C)(C)C1CC3)C(=O)O (configuration not stated)
inactive: NIH3T3 inactive [at 17.4 µM] | C33A | CAOV3 | CASKI | Es-2 | HeLa | Hek293T | JEG-3 | OV90 | PA-1 | SKOV3 | Tov-21-G | Tov112D

O=C1Nc2ccc(O)cc2O[C@H]1O[C@@H]1O[C@H](CO)[C@@H](O)[C@H](O)[C@H]1O
inactive: all assays above

CN[C@@H]1[C@@H](O)[C@@H](O[C@@H]2[C@@H](O)[C@H](O[C@H]3O[C@H](CN)[C@@H](O)[C@H](O)[C@H]3O)[C@@H](N)C[C@H]2NC(=O)[C@@H](O)CN)OC[C@]1(C)O
inactive: all assays above
